In PubChem BioAssay (NCATS) one finds Potency data, which are given here for 40 molecules.

Values joined by “and” are separate entries in the source; they are usually repeats but may differ in a detail not shown here. Identical values can stand only once. Records with an inconclusive call do not appear. More than one record can exist for a structure, and the calls need not agree. Active and inactive are the calls of the source. Calls come from the whole dose curve; as a rule, active = well fitted cell-killing curve with a large enough effect; inconclusive = small, poorly fitted or top-dose-only effect, or effect the other way; inactive = no such curve, though single readings can be large or run the other way.
Potency is the fitted concentration of half-maximal effect.

The nature of the test: Viability qHTS for spleen associated tyrosine kinase inhibitor (SYKi) naive MV4-11 cells (AID 1963823). Note: nearly all actives have a fitted effect of over 40% in size. The settings on record: MV4-11 AML viability, CellTiter-Glo luminescence, 72 h; series mostly up to 45 µM. The method in brief:
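In this viability screen, compounds acted on SYK inhibitor naive MV4-11 cells for three days (72 hr, 37 C). Remaining viable cells were measured by CellTiter-Glo luminescence following a 10 min room-temperature development.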
In the case of `Clc1cc2c(NC3CCCC3)nnc(-c3ccncc3)c2cc1Cl`, the Potency result is “inactive and 18.6 µM (active)”.

As for `Cc1cccc(/C=N/Nc2cc(N3CCOCC3)nc(OCCc3ccccn3)n2)c1`, the Potency was 1.32 µM (active).

As to `N#C/C(=C1/SC[C@@H](c2ccc(Cl)cc2Cl)S1)n1ccnc1`, the Potency was 11.9 µM (active).

For the molecule `COC(=O)C1=C(C)NC(COC(N)=O)=C(C(=O)OC(C)C)C1c1cccc(Cl)c1Cl` (stereo not given), the Potency was 21.1 µM (active).

As for `COc1ccc([C@@H]2Sc3ccccc3N(CCN(C)C)C(=O)[C@@H]2OC(C)=O)cc1`, the Potency result is “inactive”.

With `Cn1cc(-c2cnn3c(N)c(Br)c(C4CCCNC4)nc23)cn1` (stereo not given), the Potency was 0.291 µM (active).

Take `Cc1ccc2c(Br)cc(Br)c(O)c2n1`: the Potency was 16.8 µM (active).

`Cc1cc(F)c(C(=O)Nc2cccc(-c3nncn3C(C)C)n2)cc1-n1cnc(C2CC2)c1`: the Potency is 5.25 µM (active).

For the molecule `O=C(NCc1ccc(S(=O)(=O)c2cccc(C(F)(F)F)c2)cc1)c1cnc2[nH]ncc2c1`, the Potency was 0.0118 µM (active).

As for `CCC(=O)N1CCOc2c(cc(-c3cc(OC)cc(OC)c3)cc2C(=O)N[C@H]2CCCN(C)C2)C1`, the Potency was 16.6 µM (active).

Regarding `C=CC(=O)N1CCC(Oc2cc3c(Nc4ccc(Cl)c(Cl)c4F)ncnc3cc2OC)CC1`, the Potency is 1.03 µM (active).

With `O=C(/C=C/c1ccc2ccc(C(F)(F)F)cc2n1)c1ccncc1`, the Potency was 0.934 µM (active).

Turning to `COC1CCN(C(=O)c2cc(Cc3n[nH]c(=O)c4ccccc34)ccc2F)CC1`, the Potency is 18.6 µM (active).

Take `CCC[C@H](NC(=O)/C(C#N)=C/c1cccc(Br)n1)c1ccccc1`: the Potency was 2.09 µM (active).

With `CN(C)/C(N)=N/C(=N)N`, the Potency entry is “inactive”.

Regarding `CC(=O)Nc1cccc(O)c1`, the Potency entry is “inactive”.

On to `CCCCOC(=O)c1ccc(O)cc1`, for which the Potency entry is “inactive”.

As to `COc1ccc(-c2oc3ncnc(N)c3c2-c2ccc(NC(=O)Nc3cc(C(F)(F)F)ccc3F)cc2)cc1`, the Potency is 41.1 nM (active) and 66.1 nM (active).

On to `O=C(CCN1CCC(c2ccccc2)C1)c1ccc2c(c1)OCCO2` (stereo not given), for which the Potency was 7.5 µM (active).

In the case of `COc1ccccc1C(=O)Nc1cc2c(cc1N1CCCCC1)n(C)c(=O)n2C`, the Potency was 14.8 µM (active).

With `CCCCCCCCCCCCCCCC[n+]1ccccc1`, the Potency was 0.668 µM (active).

Take `N[C@@H]1CN(c2c(F)cc3c(=O)c(C(=O)O)cn([C@@H]4C[C@@H]4F)c3c2Cl)CC12CC2`: the Potency result is “inactive”.

As for `CC/C(=C(/CC)c1ccc(O)cc1)c1ccc(O)cc1`, the Potency is 16.6 µM (active).

With `Cc1c(C)n(Cc2ccccc2)c2ccc(C(=O)OCCN(C)C)cc12`, the Potency is 11.9 µM (active).

Turning to `Cn1cc(C2=C(c3cn(C)c4cc([N+](=O)[O-])ccc34)C(=O)NC2=O)c2ccccc21`, the Potency is 0.296 µM (active).

On to `O=C(O)C(Cc1cc(I)c(O)c(I)c1)c1ccccc1` (stereo not given), for which the Potency result is “inactive”.

Consider `Cn1ncc2cc(-c3cnc(N)c(Cl)c3N3CCC4(CCNC4=O)CC3)ccc21`, for which the Potency is 2.31 µM (active) and 1.48 µM (active).

On to `C[C@]12CC[C@@H]3c4ccc(O)cc4CC[C@H]3[C@@H]1CC[C@@H]2O`, for which the Potency is 16.6 µM (active).

`CC(=O)OCC(=O)[C@@]1(O)[C@H](OC(C)=O)C[C@H]2[C@@H]3CCC4=CC(=O)C=C[C@]4(C)[C@@]3(F)[C@@H](O)C[C@@]21C`: the Potency entry was “inactive”.

`COC[C@@H](c1ccc(C(F)(F)F)cc1)N1CCN(C2(C)CCN(C(=O)c3c(C)ncnc3C)CC2)C[C@@H]1C`: the Potency entry was “inactive”.

For the molecule `Oc1cc(O)c2c(c1)O[C@H](c1ccc(O)c(O)c1)[C@H](O)C2`, the Potency entry was “inactive”.

With `O=C1Nc2ccc(I)cc2/C1=C/c1cc(Br)c(O)c(Br)c1`, the Potency is 18.6 µM (active).

Consider `CN(C)CCNC(=O)NC[C@H]1CC[C@@H]2[C@H](O1)c1cc(C(F)(F)F)ccc1N[C@H]2c1ccccc1`, for which the Potency is 0.148 µM (active).

Regarding `CCCNC(C)(C)COC(=O)c1ccccc1`, the Potency entry was “inactive”.

Consider `CCNC(=O)C#Cc1ccc2c(C(=Nc3ccc(CN(C)C)cc3)c3ccccc3)c(O)[nH]c2c1`, for which the Potency is 0.0126 µM (active).

`CN(C)C(=O)C(CCN1CCC(O)(c2ccc(Cl)cc2)CC1)(c1ccccc1)c1ccccc1`: the Potency was 16.8 µM (active) and 14.8 µM (active).

`Oc1ccc(CCNCCCCCCNCCc2ccccc2)cc1O`: the Potency is 26.6 µM (active).

Consider `Oc1ccc(O)cc1`, for which the Potency is 11.9 µM (active).

As to `CCOc1cc2ncc(C#N)c(Nc3ccc(OCc4ccccn4)c(Cl)c3)c2cc1NC(=O)/C=C/CN(C)C`, the Potency is 126 nM (active) and 525 nM (active).

With `Nc1nc(N)c(-c2ccccc2)s1`, the Potency entry was “inactive”.
